Source: publication PMC4336329 (PLoS ONE, 2015)
In all, about 310,000 compounds went through this assay and about 14,000 (4.5%) showed an effect of 50% or more. The effect is printed as a negative number. This excerpt belongs to a sample that is enriched for strong results.

Biological target: human ether-à-go-go-related gene (hERG) potassium channel (human, UniProt Q12809)
Experiment: primary screen, population patch clamp on CHO cells stably expressing hERG; higher = less effect of the substance
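Also: peak tail current of the secondary pulse compared with the same well before compound.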

Chain of human ether-à-go-go-related gene (hERG) potassium channel (Q12809 whole entry, looked up): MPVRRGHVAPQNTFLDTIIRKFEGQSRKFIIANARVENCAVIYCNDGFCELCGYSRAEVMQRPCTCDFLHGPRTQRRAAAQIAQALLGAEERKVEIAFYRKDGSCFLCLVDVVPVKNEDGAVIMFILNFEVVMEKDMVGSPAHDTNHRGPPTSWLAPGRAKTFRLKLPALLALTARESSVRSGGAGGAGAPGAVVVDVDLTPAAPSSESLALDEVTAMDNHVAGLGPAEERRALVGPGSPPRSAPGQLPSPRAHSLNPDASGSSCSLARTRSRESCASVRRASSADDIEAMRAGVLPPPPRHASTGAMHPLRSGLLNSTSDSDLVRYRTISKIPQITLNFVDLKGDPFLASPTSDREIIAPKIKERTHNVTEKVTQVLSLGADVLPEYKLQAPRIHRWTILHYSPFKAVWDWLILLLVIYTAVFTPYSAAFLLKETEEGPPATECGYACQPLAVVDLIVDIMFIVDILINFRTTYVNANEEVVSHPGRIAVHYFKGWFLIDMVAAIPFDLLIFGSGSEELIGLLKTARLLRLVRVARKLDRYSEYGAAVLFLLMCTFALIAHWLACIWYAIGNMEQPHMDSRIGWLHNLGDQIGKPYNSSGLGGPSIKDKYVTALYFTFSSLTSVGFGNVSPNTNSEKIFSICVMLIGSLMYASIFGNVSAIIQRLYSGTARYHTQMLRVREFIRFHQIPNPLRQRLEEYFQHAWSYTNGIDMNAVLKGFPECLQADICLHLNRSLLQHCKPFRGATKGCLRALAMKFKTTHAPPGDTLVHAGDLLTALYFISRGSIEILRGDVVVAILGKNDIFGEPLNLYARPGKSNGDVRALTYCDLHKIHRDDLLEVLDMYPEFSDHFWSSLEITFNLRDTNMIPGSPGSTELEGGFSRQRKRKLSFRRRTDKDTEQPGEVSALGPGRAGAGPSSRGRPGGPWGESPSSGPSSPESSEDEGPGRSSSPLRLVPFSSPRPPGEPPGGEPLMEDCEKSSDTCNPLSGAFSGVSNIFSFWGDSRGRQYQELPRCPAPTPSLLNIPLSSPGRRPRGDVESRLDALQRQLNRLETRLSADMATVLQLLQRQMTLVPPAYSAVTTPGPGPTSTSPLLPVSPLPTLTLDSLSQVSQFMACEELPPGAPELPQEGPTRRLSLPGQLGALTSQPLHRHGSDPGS

Row | Structure (SMILES) | hERG current change (%, negative = inhibition) at 10uM [%]
1 | CCCCCCC1C(C#N)=C(N)OC2=C1C(=O)CC(C)(C)C2 (stereo not shown) | -0.43
2 | CN(C)CC/C=C1/c2ccc(F)cc2Sc2ccc(Cl)cc21.Cl | 5.06
3 | CN1CCN(c2ccccc2NC(=O)c2ccc(-c3ccc(Cl)cc3Cl)o2)CC1 | -3.82
4 | NC(=O)CN1C(=O)C(=O)N(Cc2ccccc2Cl)C1=O | 8.45
5 | O=[N+]([O-])c1ccc(-c2cc(-c3ccc(Cl)cc3)n[nH]2)cc1 | -4.49
6 | COC(=O)C1CCN(C(=O)c2cc3c(=O)n4cccc(C)c4nc3n2Cc2ccccc2)CC1 | 13.2
7 | CCCN(CCC)CCCNC(=S)Nc1ccc2nc3n(c(=O)c2c1)CCCCC3 | 6.36
8 | CC(=O)c1cc(CN2CCC(n3nccc3NC(=O)c3ccccc3Cl)CC2)cs1 | -56.5
9 | N=c1c(-c2nc3ccccc3[nH]2)cc(C(=O)c2cccs2)nn1-c1ccc(Cl)cc1 | 8.51
10 | CN(CC(=O)Nc1ccc(S(=O)(=O)N2CCCC2)cc1)Cc1ccc(Cl)cc1Cl | 10.8
11 | O=C(Nc1ccccc1C(=O)NCCCn1ccnc1)c1ccc(Cl)cc1Cl | -47.1
12 | CCOCCCNCC(=O)Nc1ccc(OC(F)(F)F)cc1.Cl | -56.4
13 | COc1ccc(N2CCN(C(=O)C3CCN(S(=O)(=O)c4ccc(C)cc4)CC3)CC2)cc1 | -10.2
14 | COc1cccc2c1c(NC(=O)Nc1ccc(F)cc1F)nn2C | 15.3
15 | CC1(C(=O)NCCCN2CCOCC2)Oc2cccnc2NC1=O (stereo not shown) | 13.2
16 | CC(=O)c1cc(CN2CCN(CCc3ccccc3)C(CCO)C2)cs1 (stereo not shown) | -54.4
17 | c1cnc(N2CCSCC2)nc1 | 0.773
18 | O=C(CSc1n[nH]c(=O)n1C1CC1)c1c[nH]c2ccccc12 | 9.29
19 | CCOC(=O)CSc1nc2sc3c(c2c(=O)n1-c1ccc(OC)cc1)CCN(C)C3 | -5.76
20 | Cc1ccc(-c2csc(N3CCN(c4cc5c(cc4Cl)nc(-c4ccncc4)n5CCOCCO)CC3)n2)cc1 | 4.81
21 | CC(Oc1ccc(C#N)cc1)C(=O)NC1CCCC1 (stereo not shown) | -12.9

Row | Structure (SMILES) | hERG current change (%, negative = inhibition) at 10uM [%]
22 | COc1ccc2cc(C(=O)C3CCCN(C(=O)/C=C/c4ccccn4)C3)ccc2c1 (stereo not shown) | -18.3
23 | COc1ccc(OCC(N)=O)cc1 | 8.9
24 | COc1cccc(OC)c1C(=O)NC(=S)N1CCCCC1c1cccnc1 (stereo not shown) | -13
25 | COc1ccccc1NC(=O)CSc1nc2ccccc2c(=O)n1C | 12.1
26 | c1ccc(CSc2nnc(-c3ccco3)n2Cc2ccco2)cc1 | -34.6
27 | O=C(CN1CCN(c2ccc(Cl)cc2)CC1)Nc1cccc(F)c1 | -3.54
28 | Cc1ccc(S(=O)(=O)N2CCCC2CNC(=O)C(=O)NC2CCCC2)cc1 (stereo not shown) | -40.3
29 | COc1ccc(O)c(CN2CCN(C/C=C/c3ccccc3)CC2)c1 | -51.9
30 | CCOc1ccccc1N(CC(=O)NC1CCCC1)C(=O)CCCC(=O)Nc1ccccn1 | -8.6
31 | Cc1ccc(OC(=O)CCc2c(C)nc3ncnn3c2C)cc1 | -8.47
32 | CC(C)C(=O)Nc1ccccc1C(=O)OCC(=O)c1ccc2c(c1)OCCO2 | -10.4
33 | CN(C)CCCN(C(=O)c1ccc(S(=O)(=O)N2CCCC2)cc1)c1nc2c(F)cc(F)cc2s1.Cl | -44.3
34 | CCN1C(=O)N(CC)C2C1N(C(C)=O)C(=O)N2C(C)=O (stereo not shown) | -6.42
35 | CC(Oc1ccc(C#N)cc1)C(=O)c1ccc(F)c(F)c1 (stereo not shown) | -51.6
36 | COCCNC(=O)CSc1nc2ccccc2c(=O)n1CCC(=O)N1CCN(c2ccccc2)CC1 | -35
37 | CSc1ccc(CN(C)C(=O)C2CCN(C(=O)Nc3ccccc3)CC2)cc1 | -67.4
38 | O=C(c1ccc(COc2ccc(F)cc2)o1)n1cccn1 | 4.97
39 | CCOC(=O)C(=CNNc1cccc(Cl)c1)C(=O)OCC | 15.5
40 | COc1ccccc1OCC(=O)N1CCC2(CC1)CC(=O)c1ccccc1O2 | -40.2
41 | COC(=O)C1NN=C(C(=O)c2ccc(Br)cc2)C1c1cccc(Br)c1 (stereo not shown) | 2.42
42 | CCOC(=O)C1(Cc2ccccc2)CCN(Cc2cccc3c2OCO3)CC1 | -36.7

Row | Structure (SMILES) | hERG current change (%, negative = inhibition) at 10uM [%]
43 | Cc1ccc(N=C2C(=S)N(c3ccc(C)cc3)C(=N)N2/N=C/c2ccc(Cl)cc2)cc1 | -6.29
44 | CCCNC(=S)NC1CC2CCCC(C1)N2CC(C)C.Cl (stereo not shown) | 13.1
45 | O=C(Nc1ccc(N2CCN(C(=O)c3ccc(Cl)cc3)CC2)cc1)c1ccc(Br)o1 | -75.3
46 | Cc1cc(C)cc(NC(=O)CSc2nc3nc(C)cc(C)n3n2)c1 | -50.2
47 | COc1ccc(SC[C@H](Cc2ccccc2)N2CC[C@@H](O)CCC2=O)cc1 | -8.62
48 | CCN(CCn1cccn1)Cc1cn[nH]c1-c1ccc(-c2ccccc2)cc1 | 9.21
49 | CCOC(=O)C1CCN(CCC(=O)Nc2cc(C)ccc2C)CC1 | -10.7
50 | COc1cc(Cl)c(CN2CCCC(CO)(Cc3cccc(Cl)c3)C2)cc1OC (stereo not shown) | -45.6
51 | Cc1ccc(NC(=O)[C@H](NC(=O)[C@@H]2Cc3ccccc3CN2)c2ccccc2)cc1 | -64.1
52 | COc1ccc(CCC(=O)OCC(=O)c2c(N)n(CC(C)C)c(=O)n(C)c2=O)cc1 | -33.4
53 | COc1cc(CNC(C)c2ccccc2)cc(Cl)c1OCC(=O)Nc1ccccc1.Cl (stereo not shown) | 9.86
54 | O=C(COc1ccccc1)c1cn(Cc2ccccc2)c2ccccc12 | 7.62
55 | COc1ccc(/C=C(/NC(=O)c2ccccc2)C(=O)N2CCCC2)cc1 | 2.89
56 | Cc1nn(-c2cccc([N+](=O)[O-])c2)c(N)c1-c1ccccc1 | -68.7
57 | COc1ccc(N(C)S(=O)(=O)c2ccc3c(c2)CCC(=O)N3)cc1 | -9.5
58 | CN(C)S(=O)(=O)c1cccc(-c2cn3ccccc3n2)c1 | -2.91
59 | CCCCN(C)C(=O)c1nc2ccccn2c1CN1CCSCC1 | 6.32
60 | OCC1CCN(Cc2cn(Cc3ccccc3)nc2-c2cc3ccccc3o2)CC1 | -67
61 | CN(Cc1ccccc1)S(=O)(=O)c1ccc(OCC(=O)NCc2ccccn2)cc1 | -32.6
62 | NC(=O)c1ccc(N2CCN(c3ccccc3F)CC2)c([N+](=O)[O-])c1 | -25.5
63 | O=C(N/N=C\c1cn[nH]c1-c1ccccc1)c1cccnc1 | -1.27

Row | Structure (SMILES) | hERG current change (%, negative = inhibition) at 10uM [%]
64 | COc1ccccc1C(=O)C1CCCN(Cc2cn[nH]c2C2CCCCC2)C1 (stereo not shown) | -31.5
65 | Cc1cccc(Nc2sc(C(=O)c3cc4cc(Cl)ccc4o3)c(N)c2C#N)c1 | -2.78
66 | CCOc1ccc(NC(=O)CN(C)C(=O)c2ccc(N3CCOCC3)c([N+](=O)[O-])c2)cc1OCC | -19.1
67 | CCOC(=O)C1CCCN(C(=O)c2cc3c(-c4cccc(OC)c4)nn(C)c3s2)C1 (stereo not shown) | -60.7
68 | CCOC(=O)C1CCN(C(=O)COc2ccc(Br)cc2C)CC1 | -19.3
69 | COc1ccc(N2CCN(CC(O)COc3ccc(F)cc3)CC2)cc1.Cl (stereo not shown) | -69.9
70 | COc1cccc(-c2cc(C(F)(F)F)nc(NCc3ccco3)n2)c1 | 18.8
71 | COc1ccccc1CCNC(=O)/C(=C/c1cccnc1)NC(=O)c1ccccc1 | -33.9
72 | O=S1(=O)c2cccc3cccc(c23)N1Cc1ccc(-c2nnco2)cc1 | 7.2
73 | C=CCn1c(CSCc2ccccc2)nnc1SCC(=O)N1CCN(c2ccccc2)CC1 | -23.6
74 | COc1ccc(C(=O)NCCN2CCN(C(=O)c3ccc(OC)c(OC)c3)CC2)cc1OC | 14.5
75 | C=CCN1C[C@@H](C)N(C(c2ccc(C(=O)N(CC)CC)cc2)c2cccc(OC)c2)C[C@@H]1C (stereo partly shown) | -65.3
76 | CC(C)CNC(=O)c1cccc(NC(=O)COc2cccc([N+](=O)[O-])c2)c1 | -24.7
77 | COc1ccc(C)cc1NC(=O)C1CCCN(S(=O)(=O)c2ccc(-n3cnnn3)cc2)C1 (stereo not shown) | -69.8
78 | CCc1ccc(CN2CCN(Cc3ccc(SC)cc3)CC2)cc1.O=C(O)C(=O)O | -67.9
79 | CCOC(=O)C(NC(=O)Cc1ccccc1)(Nc1cc(C)on1)C(F)(F)F (stereo not shown) | 3.97
80 | CCOc1ccc(C(C(=O)NC2CCCCC2)N(CCOC)C(=O)c2snc(C(N)=O)c2N)cc1 (stereo not shown) | -47.5
81 | O=[N+]([O-])c1ccc(N2CCN(S(=O)(=O)c3cnc[nH]3)CC2)cc1 | -59.8
82 | COc1cccc(/C=C/C(=O)OCC(=O)NCC2CCCCC2)c1OC | 8.32
